Consider 90 compounds from PubChem BioAssay AID1917 (Vanderbilt High Throughput Screening Facility, 2009).

The structures appear in SMILES notation. Hit rate of the full screen: of about 3,000 compounds, about 1,600 (53%) were called active. Another 10% or so got no clear call; they are omitted. The set was probably picked from earlier hits. Not all results are given here. A number with no mark means an inactive call.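 How the source made its calls: active means Flux at 10 µM at least 3 SD below or above vehicle control mean in one or both replicates; inconclusive means no clear call, values can overlap the other calls; inactive means the rest.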

The target in the assay is ATP-sensitive inward rectifier potassium channel 1 (Homo sapiens) (UniProt P48048). The experiment in a line: retested modulators of human Kir1.1 channel – cell-based, thallium flux, duplicate, resupplied hits, confirmation (AID 1917). Conditions: ROMK thallium flux, fluorescence ratio; at 10 µM; stronger effect = lower value.
Chain of ATP-sensitive inward rectifier potassium channel 1 (Homo sapiens) (P48048 whole entry, looked up): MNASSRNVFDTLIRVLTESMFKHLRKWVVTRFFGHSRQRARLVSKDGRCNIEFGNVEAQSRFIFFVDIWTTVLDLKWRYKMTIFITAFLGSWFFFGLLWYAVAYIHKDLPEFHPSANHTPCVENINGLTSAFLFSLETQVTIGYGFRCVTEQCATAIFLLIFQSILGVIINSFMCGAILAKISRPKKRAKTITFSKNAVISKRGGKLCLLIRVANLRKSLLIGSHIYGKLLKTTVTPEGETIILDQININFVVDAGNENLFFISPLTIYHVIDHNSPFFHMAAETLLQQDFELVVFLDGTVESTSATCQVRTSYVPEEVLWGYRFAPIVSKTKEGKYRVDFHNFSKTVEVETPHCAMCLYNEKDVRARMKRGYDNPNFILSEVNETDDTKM
Take `N=c1c2c(-c3ccccc3)c(-c3ccccc3)n(Cc3ccccc3)c2ncn1CCCO`: the normalized thallium flux (F/F0 slope) is 0.0532 (active).
On to `CNc1nccc(-c2ccc(Cl)cc2)c1C#N`, for which the normalized thallium flux (F/F0 slope) was 0.0744.
Turning to `Cc1cc(C(C)(C)C)oc1C(=O)N(CC(=O)NC1CCCC1)Cc1ccc(Cl)cc1`, the normalized thallium flux (F/F0 slope) was 0.0748.
In the case of `NC(=O)c1ccccc1N(Cc1ccccc1)S(=O)(=O)c1ccccc1`, the normalized thallium flux (F/F0 slope) was 0.0757.
The value for `CCCCc1nc(NCCN)c(C#N)c2c1CSC(C)(C)C2` was 0.0552 (active); that for `O=C(Cc1ccc(Br)cc1)N1CCN(c2ccccn2)CC1` was 0.0628 (active).
With `CC(C)(C)CC(C)(C)NCC(O)COCCOc1ccc(Br)cc1` (stereo not given) the figure was 0.0489 (active); with `O=C(CCN1CCc2ccccc2C(O)(c2ccccc2)C1)c1ccc2c(c1)OCCO2` (stereo not given), 0.0602 (active).
As for `Cc1cc(Br)ccc1NC(=O)c1cnc(N2CCN(c3ccccn3)CC2)c2ccccc12`, the normalized thallium flux (F/F0 slope) was 0.0609 (active).
In the case of `COc1ccc2[nH]c(=O)c(CNc3ccc(C)c(C)c3)cc2c1`, the normalized thallium flux (F/F0 slope) was 0.0713.
In the case of `Cc1ccc(S(=O)(=O)C2(S(=O)(=O)c3ccc(C)cc3)CCCC2)cc1`, the normalized thallium flux (F/F0 slope) is 0.0776.
As for `CCOC(=O)N/N=C1\CC(C)S(=O)(=O)c2ccc(Cl)cc21` (stereo not given), the normalized thallium flux (F/F0 slope) was 0.0738.
On to `c1ccc2c(c1)CSc1sccc1C2=C1CCNCC1`, for which the normalized thallium flux (F/F0 slope) was 0.0498 (active).
Turning to `CCN1C(=O)/C(=C2/Sc3ccccc3N2CCCS(=O)(=O)O)SC1=S`, the normalized thallium flux (F/F0 slope) is 0.0827.
For `CC1(C)CCSC(/C=C/c2ccccc2)=N1`, the normalized thallium flux (F/F0 slope) is 0.0442 (active).
Turning to `COc1ccc(Cc2nc(-c3ccccn3)no2)cc1OC`, the normalized thallium flux (F/F0 slope) is 0.0708.
With `COc1ccc(C2=CC(c3cccc(OC)c3)n3nnnc3N2)cc1` (stereo not given) the figure was 0.0704.
As to `CC1CCCN(S(=O)(=O)c2ccc(N(C(=O)c3cnccn3)C(C(=O)NC3CCCCC3)c3cccs3)cc2)C1` (stereo not given), the normalized thallium flux (F/F0 slope) is 0.0633 (active).
The value for `CCOC(=O)c1c(NC(=O)CCl)sc(C(=O)N(CC)CC)c1C` was 0.0722; that for `CCn1c(/C=C/Nc2ccccc2)[n+](CC)c2ccc(C(=O)OCC(F)(F)F)cc21` was 0.0522 (active).
`Cc1cc(NC(=O)/C=C/C(=O)N(c2ccccc2C)C(C(=O)NC2CCCC2)c2ccc(F)cc2)no1` (stereo not given): the normalized thallium flux (F/F0 slope) was 0.0543 (active).
Take `O=C(NCCc1ccc2c(c1)OCCO2)c1cc2ccccc2o1`: the normalized thallium flux (F/F0 slope) was 0.0628 (active).
On to `CCCS(=O)(=O)N1CCC(C(=O)NCCCN(C)Cc2ccccc2)CC1`, for which the normalized thallium flux (F/F0 slope) was 0.0759.
Take `N#C/C(=C\c1ccccc1C(F)(F)F)C(=O)Nc1ccccc1F`: the normalized thallium flux (F/F0 slope) is 0.0489 (active).
Consider `Cc1ccc(CNC(=O)CC2Sc3ccccc3NC2=O)cc1` (stereo not given), for which the normalized thallium flux (F/F0 slope) is 0.086.
Take `Cn1c(SCC(=O)N2CCCc3ccccc32)nc2ccccc2c1=O`: the normalized thallium flux (F/F0 slope) was 0.0629 (active).
With `Cc1nc2ccccc2nc(=O)c1NNc1ccc([N+](=O)[O-])cc1` the figure was 0.0842.
For the compound `CC(C)(c1ccccc1)c1ccc(OCCN)cc1`, the normalized thallium flux (F/F0 slope) was 0.0605 (active).
With `COc1ccccc1-n1c(C)nc2cc(C(=O)NCc3ccc4c(c3)OCO4)ccc21` the figure was 0.0924.
For the compound `CCCC(c1nnnn1C(C)(C)C)N1CCN(Cc2ccccc2)CC1` (stereo not given), the normalized thallium flux (F/F0 slope) was 0.0716.
As to `Cc1ccc(C)c(NC(=O)CSc2nc3c(oc4ccccc43)c(=O)n2-c2ccccc2)c1`, the normalized thallium flux (F/F0 slope) was 0.077.
As for `COc1ccc(N=Cc2c(O)[nH]c3ccccc23)cc1OC`, the normalized thallium flux (F/F0 slope) is 0.0799.
As for `O=[N+]([O-])c1ccc(N=Cc2c(O)ccc3ccccc23)cc1`, the normalized thallium flux (F/F0 slope) is 0.064 (active).
Take `CNC(=O)/C(C#N)=C/c1c(F)cccc1Cl`: the normalized thallium flux (F/F0 slope) is 0.0423 (active).
With `O=C1COc2ccc(NC(=O)N3CCN(c4ccc(F)cc4)CC3)cc2N1`, the normalized thallium flux (F/F0 slope) is 0.0765.
With `CCCCCCCCCCOC(=O)C[N+](C)(C)CC1CCCCC1O` (stereo not given), the normalized thallium flux (F/F0 slope) is 0.0597 (active).
Regarding `O=C(Nc1ccc(N2CCOCC2)cc1)c1ccc(-c2ccccc2[N+](=O)[O-])o1`, the normalized thallium flux (F/F0 slope) is 0.108 (active).
The value for `Cc1ccc2c(=O)oc(N(C)C)nc2c1` was 0.0826; that for `COc1ccccc1N1CCN(CCCCOc2ccc(F)cc2)CC1` was 0.0581 (active); that for `Clc1ccc(-n2nnnc2-c2cnc(-c3ccccn3)nc2-c2cccs2)cc1` was 0.0713.
For the compound `O=C(CN1C(=O)NC2(CCCCC2)C1=O)NCCC1=CCCCC1`, the normalized thallium flux (F/F0 slope) is 0.0839.
Regarding `CC(=O)Nc1cccc(OCC(=O)/C=C2\N(C)c3ccccc3C2(C)C)c1`, the normalized thallium flux (F/F0 slope) was 0.0622 (active).
As to `CN(C)c1ccc(C=C2C(=O)OC3(CCCC3)OC2=O)cc1`, the normalized thallium flux (F/F0 slope) is 0.0453 (active).
In the case of `Cc1cc(/C=N/NC(N)=O)c(C)n1C1CCCCC1`, the normalized thallium flux (F/F0 slope) is 0.0777.
With `CC(NCc1ccccc1OC1CCCC1)c1ccccc1` (stereo not given), the normalized thallium flux (F/F0 slope) was 0.0563 (active).
Consider `Cc1cccc(-n2c(SCC(=O)Nc3cccc(S(=O)(=O)NC4=NCCCCC4)c3)nc3ccccc3c2=O)c1C`, for which the normalized thallium flux (F/F0 slope) was 0.0482 (active).
With `O=C(/C=C/Sc1ncn[nH]1)c1ccc(Cl)cc1` the figure was 0.0389 (active); with `COc1ccc([N+](=O)[O-])cc1N(CC(O)CN(CC(C)C)CC(C)C)S(=O)(=O)c1ccc(C)cc1` (stereo not given), 0.0621 (active); with `O=C(CN1C(=O)NC(Cc2ccccc2)(Cc2ccccc2)C1=O)NCC1CCCCC1`, 0.056 (active).
The value for `CCC(c1nnnn1C1CCCC1)N(Cc1cccs1)Cc1cc2cccc(C)c2[nH]c1=O` (stereo not given) was 0.0635 (active).
In the case of `N=c1n(CCc2ccccc2)c2ccccc2n1Cc1ccccc1F`, the normalized thallium flux (F/F0 slope) was 0.0479 (active).
As for `O=C1c2cccc3c([N+](=O)[O-])ccc(c23)C(=O)N1CC1CCCO1` (stereo not given), the normalized thallium flux (F/F0 slope) was 0.0565 (active).
As to `Cc1cc(/C=C2/C(=N)N3C(=NC2=O)SN=C3S(C)(=O)=O)c(C)n1-c1ccccc1`, the normalized thallium flux (F/F0 slope) was 0.0746.
`CC(NC(=O)CC1SC(N)=NC1=O)c1ccccc1` (stereo not given): the normalized thallium flux (F/F0 slope) is 0.087.
Consider `CC(C)CN(CC(C)C)CC(O)CN(c1ccccc1)S(=O)(=O)c1ccccc1[N+](=O)[O-]` (stereo not given), for which the normalized thallium flux (F/F0 slope) is 0.0763.
On to `O=C(/C=C/c1ccc(Cl)cc1Cl)c1cccnc1`, for which the normalized thallium flux (F/F0 slope) is 0.0511 (active).
With `C=CCOc1cccc(CNn2cn[nH]c2=S)c1`, the normalized thallium flux (F/F0 slope) was 0.0819.
As for `CCCOc1ccc(C(=O)C(CCC(CNCC)C(=O)c2ccc(OCCC)cc2)CNCC)cc1` (stereo not given), the normalized thallium flux (F/F0 slope) is 0.0393 (active).
With `CCOc1ccc(-n2cnnn2)cc1S(=O)(=O)N1CCC(C)CC1C` (stereo not given) the figure was 0.0657 (active).
Turning to `CSc1cccc(NC(=S)N(Cc2ccccc2)Cc2ccccn2)c1`, the normalized thallium flux (F/F0 slope) was 0.0791.
With `O=C(Nc1nnc(SCc2ccccc2Cl)s1)c1cccc([N+](=O)[O-])c1` the figure was 0.0638 (active); with `N#C/C(=C\C1=C(N2CCOCC2)C(=C\c2ccccc2)/CC1)C(=O)Nc1ccccc1F`, 0.0509 (active).
In the case of `O=C(/C=C/c1ccc(Cl)c([N+](=O)[O-])c1)c1ccc(O)cc1`, the normalized thallium flux (F/F0 slope) is 0.0498 (active).
As for `CSc1nc2nc3c(c(=O)n2[nH]1)CCC3`, the normalized thallium flux (F/F0 slope) was 0.0761.
`COc1ccccc1-n1c(=S)[nH]c2c(sc(=S)n2-c2ccc(C)cc2C)c1=O`: the normalized thallium flux (F/F0 slope) is 0.0774.
The value for `CCCN(CCC)CC(O)COc1ccccc1C(=O)Nc1ccccc1` (stereo not given) was 0.055 (active); that for `CN1CCN(c2ccc(S(=O)(=O)N3CCCCC3)cc2NC(=O)Cc2ccccc2F)CC1` was 0.0614 (active); that for `Cc1ccc(N2C(=O)C3CC3C2=O)cc1` (stereo not given) was 0.0794.
On to `COc1cc2c(cc1OC)C(/C=C/c1ccco1)=NCC2`, for which the normalized thallium flux (F/F0 slope) is 0.0485 (active).
The value for `O=C(CN1CCOCC1)N/N=C/c1ccc(-c2ccc(Br)cc2)o1` was 0.0674 (active); that for `O=C(Nc1ccccc1-c1ccccc1)c1cccs1` was 0.0658 (active).
The value for `O=C(CN1CCCCCC1)NCCN1C(=O)S/C(=C\c2ccccc2Cl)C1=O` was 0.0525 (active).
`CC1=CC2=NC(=O)/C(=C/c3coc4ccccc4c3=O)C(=N)N2O1`: the normalized thallium flux (F/F0 slope) is 0.0388 (active).
With `Nc1ccccc1SC(C[N+](=O)[O-])c1ccccc1` (stereo not given) the figure was 0.0367 (active); with `CS(=O)(=O)c1ccc(Cl)c(NC(=O)Nc2ccccc2)c1`, 0.0706; with `CCOc1ccc2nc(N3CCCN(C(=O)Nc4ccccc4C)CC3)c(C#N)cc2c1`, 0.0592 (active).
The value for `COC(=O)Cn1cc(/C=C/[N+](=O)[O-])c2ccccc21` was 0.0436 (active); that for `COCCNC(=O)/C(C#N)=C/c1cccc(OCc2ccccc2)c1` was 0.042 (active); that for `Cc1nnnn1/C(=C\c1ccccc1)C(=O)OCC(=O)N1CC2(C)CC1CC(C)(C)C2` (stereo not given) was 0.0442 (active).
For `O=[N+]([O-])c1cc(Cl)cc(/C=N/NC(=S)Nc2cc(S(=O)(=O)N3CCOCC3)ccc2Cl)c1O`, the normalized thallium flux (F/F0 slope) was 0.0856.
Consider `Cc1ccc(C(=O)C[n+]2cc(-c3ccccc3)n3c2CCCCC3)cc1`, for which the normalized thallium flux (F/F0 slope) was 0.0564 (active).
In the case of `N#Cc1c(N)n(CCOC(=O)c2ccc(Cl)cc2)c2nc3ccccc3nc12`, the normalized thallium flux (F/F0 slope) is 0.0672 (active).
Regarding `COC(=O)C[n+]1cccc2ccccc21`, the normalized thallium flux (F/F0 slope) is 0.0529 (active).
On to `O=C(/C=C/c1ccc(Cl)c([N+](=O)[O-])c1)c1cccnc1`, for which the normalized thallium flux (F/F0 slope) is 0.0474 (active).
For the compound `N#C/C(=C/c1cccc([N+](=O)[O-])c1)c1nnc2n1CCCCC2`, the normalized thallium flux (F/F0 slope) is 0.0362 (active).
As for `Cc1cccc(Oc2c([N+](=O)[O-])c(=O)n(C)c3ccccc23)c1`, the normalized thallium flux (F/F0 slope) was 0.063 (active).
On to `COc1ccc(C(CCNCc2ccccc2F)c2ccc(F)cc2)cc1` (stereo not given), for which the normalized thallium flux (F/F0 slope) was 0.0609 (active).
Turning to `CCSc1sc(CC)cc1C=O`, the normalized thallium flux (F/F0 slope) was 0.106 (active).
With `C=CCn1cnc2scc(-c3ccccc3)c2c1=O` the figure was 0.049 (active).
With `CN(NC(=O)c1ccccc1F)c1nc(C(F)(F)F)nc2ccccc12`, the normalized thallium flux (F/F0 slope) was 0.0894.
